# From PubChem BioAssay (EPA / NIEHS)
# Active and inactive are the calls of the source. The calls were made as follows: active = hit-call score of the fitted dose curve at least 0.9, where 1 is the maximum; inactive = score below 0.9.
# Molecular target: Aryl hydrocarbon receptor (Homo sapiens) (UniProt P35869)
# Test: ATG_Ahr_CIS: Attagene CIS-FACTORIAL HepG2 Assay for human Aryl Hydrocarbon Receptor (Ahr) (AID 2282930)
# Settings: HepG2 AhR cis-factorial reporter transcription; actives raise or lower the signal
# Description: ATG_CIS is a cell-based, multiplexed-readout assay that uses HepG2, a human liver cell line, with measurements taken at 24 hours after chemical dosing in a 24-well plate.ATG_Ahr_CIS is one of 52 assay component(s) measured or calculated from the ATG_CIS assay. It is designed to make measurements of mRNA induction, a form of inducible reporter, as detected with fluorescence intensity signals by Reverse transcription polymerase chain reaction (RT-PCR) and Capillary electrophoresis technology.Data from the assay component ATG_Ahr_CIS was analyzed into 1 assay endpoint. This assay endpoint, ATG_Ahr_CIS, was analyzed with bidirectional fitting relative to DMSO as the negative control and baseline of activity. Using a type of inducible reporter, measures of mRNA for gain or loss-of-signal activity can be used to understand the reporter gene at the transcription factor-level as they relate to the gene AHR. Furthermore, this assay endpoint can be referred to as a primary readout, because this assay has produced multiple assay endpoints where this one serves a reporter gene function. To generalize the intended target to other relatable targets, this assay endpoint is annotated to the dna binding intended target family, where the subfamily is basic helix-loop-helix protein.
# Human liver HepG2 cells are transiently transfected with multiple reporter transcription units (MRTUs) in 6-well plates using FuGene 6 reagent (Roche; 3 ml FuGene/1 mg DNA). The MRTU constructs are regulated by a cis-regulating element (promoter). […] A major difference between the CIS and TRANS system is that in CIS activities of endogenous TFs are measured, whereas the TRANS assay evaluates changes in activities of exogenous, chimeric NR-Gal4 proteins. […] At the end of 24 hour incubation, total RNA was isolated using TriZol reagent (Invitrogen). The isolated RNA is then reverse-transcribed using oligo(dT) primer and Mo-MLV reverse transcriptase (Invitrogen) with DNAse I (Ambion) treatment for 30 min. The one-tenth of the produced cDNA was amplified by PCR using Taq DNA polymerase (Invitrogen) and two reporter sequence-specific primers. The PCR products were fluorescently labeled by primer extension with 6-arboxyfluorescein (6-FAM) 5'-labeled reporter sequence-specific primer (2 min at 95 C, 20 s at 68 C and 10 min at 72 C) and these products were digested with 5U of HpaI (New England Biolabs) for 2h at 37 C. […] The raw capillary electrophoresis data was processed using Attagraph software (Attagene).
# Chain of Aryl hydrocarbon receptor (Homo sapiens) (P35869 whole entry, looked up): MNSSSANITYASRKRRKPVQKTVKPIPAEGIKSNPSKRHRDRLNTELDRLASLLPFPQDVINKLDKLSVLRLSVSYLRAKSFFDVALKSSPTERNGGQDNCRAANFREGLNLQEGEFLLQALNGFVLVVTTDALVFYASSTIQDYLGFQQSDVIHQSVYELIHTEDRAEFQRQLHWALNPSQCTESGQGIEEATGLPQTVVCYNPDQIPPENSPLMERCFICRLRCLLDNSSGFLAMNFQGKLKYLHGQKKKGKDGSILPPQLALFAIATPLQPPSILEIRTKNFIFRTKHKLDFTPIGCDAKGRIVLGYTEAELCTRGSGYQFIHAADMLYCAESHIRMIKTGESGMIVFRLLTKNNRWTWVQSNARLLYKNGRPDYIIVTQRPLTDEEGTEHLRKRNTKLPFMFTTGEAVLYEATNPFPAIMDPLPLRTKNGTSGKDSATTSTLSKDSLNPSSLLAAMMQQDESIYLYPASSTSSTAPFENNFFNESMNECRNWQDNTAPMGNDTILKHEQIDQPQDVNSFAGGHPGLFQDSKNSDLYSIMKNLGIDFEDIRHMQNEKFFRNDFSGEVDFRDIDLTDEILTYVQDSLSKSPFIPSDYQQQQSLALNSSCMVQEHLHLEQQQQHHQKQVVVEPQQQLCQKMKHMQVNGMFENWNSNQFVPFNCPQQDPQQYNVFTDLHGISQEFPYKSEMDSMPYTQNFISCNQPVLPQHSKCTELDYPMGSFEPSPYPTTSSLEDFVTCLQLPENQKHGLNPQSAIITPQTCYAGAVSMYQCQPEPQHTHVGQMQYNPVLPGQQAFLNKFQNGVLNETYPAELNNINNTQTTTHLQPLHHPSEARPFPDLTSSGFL
SMILES,AC50,outcome
CCN=C1C=CC(=C(c2ccc(N(CC)CC)cc2)c2ccc(N(CC)CC)cc2)c2ccccc21,0.0482 µM (active),
CCOCOCC,,inactive
CCC(=O)OC(C)c1ccccc1 (stereo not given),,inactive
CCOC(OCC)OCC,31.6 µM (active),
O=C(c1ccccc1)c1ccc(Cl)cc1,,inactive
CCOC(C=C(C)CCC=C(C)C)OCC,,inactive
COC(=O)c1ccc(C=O)cc1,105 µM (active),
CN1CN(C)CN(C)C1,,inactive
C[Si](Cl)(Cl)CCC(F)(F)C(F)(F)C(F)(F)C(F)(F)C(F)(F)C(F)(F)F,,inactive
O=S(=O)(O)CCC(F)(F)C(F)(F)C(F)(F)C(F)(F)C(F)(F)C(F)(F)C(F)(F)C(F)(F)F,,inactive
CCN(CC)c1ccc(N=Nc2ccccc2)cc1,5.68 µM (active),
COCCC(=O)OC,,inactive
CCCCCCCCn1sc(Cl)c(Cl)c1=O,6.89 µM (active),
CCOC(=O)CC(=O)C(F)(F)C(F)(F)F,,inactive
OC(O)C(F)(F)C(F)(F)F,,inactive
CCN(CC)c1ccc(C=O)cc1,,inactive
O=C(Cl)C(F)(F)C(F)(F)C(F)(F)C(F)(F)C(F)(F)C(F)(F)F,,inactive
CC(C)=CCCC(C)O (stereo not given),,inactive
O=C=Nc1cccc2c(N=C=O)cccc12,4.73 µM (active),
CC(C)(C)C(=O)C1C(=O)c2ccccc2C1=O,34.6 µM (active),

SMILES,AC50,outcome
CN(C)C(C)(C)CO,,inactive
Oc1ccc2c(c1)CCC2,,inactive
CC(C)(C)c1cc(CCC(=O)OCC(COC(=O)CCc2cc(C(C)(C)C)c(O)c(C(C)(C)C)c2)(COC(=O)CCc2cc(C(C)(C)C)c(O)c(C(C)(C)C)c2)COC(=O)CCc2cc(C(C)(C)C)c(O)c(C(C)(C)C)c2)cc(C(C)(C)C)c1O,,inactive
CCN(CC)c1ccc2c(c1)Oc1cc(N(CC)CC)ccc1C21OC(=O)c2ccccc21,7.41 µM (active),
CC1=CC2C3C=CC(C3)C2C1C (stereo not given),,inactive
CN(N=O)C(=O)N[C@@H]1[C@@H](O)[C@H](O)[C@@H](CO)O[C@@H]1O,,inactive
O=C(Cl)C(F)(F)C(F)(F)C(F)(F)C(F)(F)C(F)(F)C(F)(F)C(F)(F)F,,inactive
Cc1ccc([N+](=O)[O-])c(C)c1,,inactive
Cc1cc(O)c(C(C)(C)C)cc1C(C)(C)C,,inactive
OCC(F)(F)C(F)(F)C(F)(F)C(F)(F)C(F)(F)C(F)(F)CO,,inactive
CC(C)Nc1ccc(NC(C)C)c2c1C(=O)c1ccccc1C2=O,3.35 µM (active),
Cc1cc(=O)[nH]c(C(C)C)n1,,inactive
Brc1nc2ccccc2s1,2.56 µM (active),
CCOC(=O)CCC(C)=O,,inactive
CC(C)OC(=O)COc1ccc(Cl)cc1Cl,,inactive
CC(C)(C)c1cc(CCC(=O)NCCCCCCNC(=O)CCc2cc(C(C)(C)C)c(O)c(C(C)(C)C)c2)cc(C(C)(C)C)c1O,,inactive
CCCCCCCCCCCCCC[P+](CCCC)(CCCC)CCCC,,inactive
CN(C(=O)C(F)(F)C(F)(F)C(F)(F)F)[Si](C)(C)C,,inactive
CCCCC(CC)COC(=O)c1ccc(N(C)C)cc1 (stereo not given),,inactive
Cc1ccc2c(c1)OCC(=O)CO2,,inactive
